High-throughput results from PubChem.
F508del corr: F508del CFTR correction, initial screen, CFBE line, single point | 350,000 compounds, 0.36% hits | activity (quench increase), % at 7.58 µM | CFBE cells, YFP halide quenching; stimulated with forskolin plus potentiator P3; % fluorescence drop versus neutral controls;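 active means mean added fluorescence quench of at least 8% versus neutral control, with both replicates also reaching 8%; inconclusive means only one of the mean or replicate conditions met; inactive means mean below 8% and not both replicates reaching 8%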;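 further: cells transiently co-express mutant CFTR-F508del with the halide-sensitive YFP; corrector assay measuring rescue of mutant channel to the surface after 24 h compound exposure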
MITF act: activators of MITF-driven TRPM1 promoter reporter, primary screen, cell-based, SK-MEL-5, luciferase, single point; 300,000 compounds, 0.75% hits; AID 588334, 2011; activation, % at 12.5 µM; SK-MEL-5 TRPM1-promoter luciferase, 24 h; % of positive control, neutral wells = 0;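 active means mean activation of at least 80% with every replicate also reaching 80%; inconclusive means mean reaches 80% but some replicate falls short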;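 further: 0% = neutral control wells and 100% = parthenolide positive control wells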
Wnt bcat act: Wnt/beta-catenin pathway activators, primary screen, cell-based, plate reader, single point; Wnt/beta-catenin reporter cell assay, activator; activation, % at 9.35 µM; 300,000 compounds, 1.2% hits; in the data active means activation above about 30%, passing the limit was not always enough; inconclusive means no clear call, values can overlap the other calls;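 further: 0% = neutral control wells and 100% = positive control wells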
INS-1E GSIS act: GLuc luminescence reporter in INS-1E cells, primary screen for activators of glucose-dependent secretion of insulin. INS-1E GLuc reporter insulin secretion, 2-3 h. activation, % at 16.6 µM. 370,000 compounds, 0.61% hits. AID 743287, 2014;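 active means lowest replicate activation of at least 40%, so every replicate reaches that level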;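 further: 0% = median of neutral control wells and 100% = median of IBMX positive control wells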
Env fusion inh: inhibitors of HIV-1 Env-driven cell-cell fusion, primary screen, HeLa-JRFL effector, CEM21 target cells, luciferase | 360,000 compounds, 1.1% hits | inhibition, % at 12.3 µM;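 active means mean replicate inhibition score of at least 50 and every replicate individually at or above 50; inconclusive means only one of the two criteria met; inactive means mean below 50 and not all replicates reaching 50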;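 further: 0% = plate neutral controls and 100% = maraviroc near 300 nM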
* hit, by the source's call; ? = inconclusive; · = not tested or not shown; [ ] = another dose, or the depositor's remark. An excerpt weighted towards active compounds, which were near 2.7% of everything screened.

SMILES | F508del corr | MITF act | Wnt bcat act | INS-1E GSIS act | Env fusion inh
CN(C)CC(=O)N[C@H]1CC[C@@H](CC(=O)NCc2ccccc2F)O[C@@H]1CO | -0.7 | · | · | -6.4 | 1.8[16.7 µM]
O=C(C[C@H]1CC[C@H]2[C@@H](COC[C@@H](O)CN2CC2CCOCC2)O1)NCC1CC1 | 1.4 | · | · | 6.2 | 10.8[16.7 µM]
C[C@H]1CN([C@@H](C)CO)C(=O)c2cccc(NC(=O)c3ccc(-c4nccs4)cc3)c2O[C@@H]1CN(C)S(=O)(=O)c1ccc(F)cc1 | 2.3 | · | · | 6.9 | ·
NC(=S)c1ccc(OCCCc2ccccc2)cc1 | -0.2 | · | 37.0* | 2.7 | 70.3*
Cc1ccc(N2NC(C)(c3cccs3)NC2=S)cc1 (stereo not drawn) | · | 92.3* | 11.6 | 13.4 | -9.8
COc1ccc(S(=O)(=O)N(C)C[C@H]2OCCCC[C@H](C)Oc3ccc(NC(=O)Nc4cccc5ccccc45)cc3C(=O)N([C@@H](C)CO)C[C@H]2C)cc1 | -0.1 | · | · | 10.2 | 20.6[16.7 µM]
Cc1cccc(C(=O)OCC(=O)c2c(N)n(CC(C)C)c(=O)n(C)c2=O)c1[N+](=O)[O-] | -0.1 | -15.3 | -3.4 | -29.3 | ·
C=CCNC(=S)Nc1ccc2cn[nH]c2c1 | 4.4 | -1.1 | 2.5 | 40.1* | 9.7
CCCC#Cc1ccc2c(c1)O[C@H](CN(C)C(=O)CC1CC1)[C@@H](C)CN([C@@H](C)CO)S2(=O)=O | -2.2 | · | · | -13.5 | 11.9[16.7 µM]
CN1CCN(c2ccc(NC(=O)CSc3ccccc3)cc2F)CC1 | · | · | 38.2* | · | -109.7
CC(=O)Nc1ccc(NC(=O)CN(c2ccccc2Cl)S(C)(=O)=O)cc1 | · | 4.6 | 40.0* | · | -20.6
O=C(O)c1ccc(/C=N/NC(=O)c2ccc(F)cc2)cc1 | 1.1 | 0.8 | -0.7 | 13.5 | -6.3
CCCCCn1c(N(C)Cc2ccccc2)nc2c1c(=O)[nH]c(=O)n2C | 4.8 | -5.4 | -4.5 | 40.4* | 9.5
COc1ccc(OC)c2c1C(=O)C(Cl)=C(Cl)C2=O | ? | · | -13.0 | 58.3* | 93.6*
COc1cccc(C(=O)OCC(=O)NC23CC4CC(CC(C4)C2)C3)c1 | 1.1 | -4.8 | -2.0 | · | 18.9
COc1ccc(C(=O)NNC(=O)CSc2nnc(COc3ccccc3OC)n2C)cc1 | · | -1.6 | · | 40.9* | 7.4
CC(=O)c1sc(NC(=O)c2ccc(F)c(F)c2)nc1C | · | 23.4 | · | -16.7 | -133.5
COc1ccc(CNC(=O)N(C)C[C@@H]2OCc3ccccc3-c3c(n(C)c4ccccc34)C(=O)N([C@@H](C)CO)C[C@@H]2C)cc1 | 3.6 | · | -1.3 | -11.8 | 100.2*
CC(=O)c1cccc(-c2csc3ncnc(Sc4nnnn4C)c23)c1 | -10.5 | · | -8.6 | 42.0* | -184.6
COc1ccccc1-c1nnc(NC(=O)CSc2nncn2C)s1 | -1.4 | 9.0 | 53.7* | 11.4 | -39.9
CC1Sc2ccc(C(=O)OCc3ccccc3Cl)cc2NC1=O (stereo not drawn) | -1.4 | 186.1* | ? | 16.5 | -83.8
Cc1noc(C)c1S(=O)(=O)Nc1ccc2c(c1)C(=O)N([C@@H](C)CO)C[C@H](C)[C@H](CN(C)C(=O)c1ccccc1)OCCCC[C@H](C)O2 | -0.3 | · | · | -14.0 | -8.0[16.7 µM]
N#CC1=C(N)Oc2n[nH]c(-c3ccccc3)c2C1c1cccnc1 (stereo not drawn) | · | -0.5 | -1.7 | · | -20.4
CC[C@@H]1CC=CC[C@H](C)Oc2ccccc2C(=O)N(C)[C@@H](C(C)C)C(=O)N1 (mixture of isomers) | · | · | · | -8.1 | ·
CC(=O)N(C)C[C@H]1Oc2ccccc2CC(=O)N(C)C[C@H]1C | · | · | · | 8.7 | ·
SMILES | F508del corr | MITF act | Wnt bcat act | INS-1E GSIS act | Env fusion inh
CCCCCc1ccc(OCCCC[n+]2ccccc2)c(CCCCC)c1 | · | -87.8 | · | · | ·
C[C@H](CO)N1C[C@H](C)[C@H](CN(C)C(=O)NC2CCCCC2)Oc2cc(C#Cc3ccc(F)cc3)ccc2S1(=O)=O | 8.2* | · | · | -4.5 | 42.7[16.7 µM]
C[C@@H]1CN([C@H](C)CO)C(=O)c2cc(NC(=O)CCC(F)(F)F)ccc2O[C@@H](C)CCCCO[C@H]1CN(C)C(=O)Nc1ccc(C(F)(F)F)cc1 | 0.7 | · | · | 1.3 | 35.5[16.7 µM]
O=C(NCC(c1ccco1)N1CCCC1)c1cc(=O)[nH]c2ccccc12 (stereo not drawn) | 0.3 | -11.8 | 58.1* | 2.3 | 5.7
COc1ccc(S(=O)(=O)Nc2ccc3c(c2)C(=O)N([C@H](C)CO)C[C@H](C)[C@H](CN(C)C(=O)NC(C)C)O3)cc1 | 3.9 | · | · | 19.9 | 26.5[16.7 µM]
CC1CN(S(=O)(=O)c2ccc(C(=O)O)cc2)CC(C)O1 (stereo not drawn) | -2.4 | 3.4 | -0.7 | 8.6 | 15.5
